CHO-K1 Ca PAM: M1 PAM counterscreen hit in parental CHO-K1 cells; 360,000 tested, 0.02% active; activation, % at 3 µM; ATP EC20, Fluo-8 calcium fluorescence; 0% at ATP EC20, 100% at ATP max;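 active means activation above the run cutoff, the mean activation of all test compounds plus 3 SD, cut at about 40% in these data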;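 further: peak over basal fluorescence ratio in a 140 s read after ATP addition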
CHO-K1 Ca antag: nonselective inhibitor or artifact in parental CHO-K1 cells; ATP-induced calcium, Fluo-8 fluorescence; inhibition, % at 3 µM; 360,000 tested, 0.6% active;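 active means inhibition above a per-plate cutoff, the plate's mean sample inhibition plus 3 SD, cut at about 24% in these data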;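 further: 0% = DMSO plus EC80 ATP and 100% = DMSO alone without ATP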
M1 PAM: potentiates human M1 receptor response to acetylcholine; 360,000 tested, 0.088% active; activation, % at 3 µM; CHO-K1 hM1, Fluo-8 calcium fluorescence, ACh EC20; 0% = ACh EC20, 100% = maximal ACh; in the data active means activation above about 19%, passing the limit was not always enough
Target sequence (P11229 whole entry, looked up): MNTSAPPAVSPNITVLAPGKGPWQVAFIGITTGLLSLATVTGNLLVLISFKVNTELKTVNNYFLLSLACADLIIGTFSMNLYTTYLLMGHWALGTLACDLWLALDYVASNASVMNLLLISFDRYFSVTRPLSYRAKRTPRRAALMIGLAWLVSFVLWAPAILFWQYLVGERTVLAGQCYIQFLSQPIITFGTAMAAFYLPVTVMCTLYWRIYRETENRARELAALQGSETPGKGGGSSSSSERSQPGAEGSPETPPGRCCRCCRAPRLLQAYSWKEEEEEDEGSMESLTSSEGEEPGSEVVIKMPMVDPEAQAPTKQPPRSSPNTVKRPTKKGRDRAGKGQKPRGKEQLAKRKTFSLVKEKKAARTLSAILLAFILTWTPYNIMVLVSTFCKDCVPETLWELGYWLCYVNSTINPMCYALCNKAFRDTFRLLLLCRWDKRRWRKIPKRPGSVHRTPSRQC
CHRM1 agonist: activates human CHRM1 receptor; 360,000 tested, 0.33% active; activation, % at 3 µM; P11229; CHO-K1 hM1, Fluo-8 calcium fluorescence, agonist mode; 0% DMSO, 100% acetylcholine EC100; AID 588814;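 active means activation above the run's mean compound activation plus 3 SD, cut at about 16% in these data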;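 further: peak over basal fluorescence ratio within a 140 s kinetic read after compound addition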
CHRM1 antagonist: antagonists of human M1 muscarinic receptor; P11229; CHO-K1 hM1, Fluo-8 calcium fluorescence, ACh EC80 antagonist; inhibition, % at 3 µM; 360,000 tested, 1.3% active; AID 588852;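 active means percent inhibition above its own plate's cutoff, namely the mean of that plate's compound wells plus 3 SD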;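 further: peak over basal fluorescence ratio during 140 s after agonist addition; 0% = ACh EC80 plus DMSO and 100% = DMSO alone without agonist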
M1 ag parental: M1 agonist counterscreen hit in parental CHO-K1 cells. Fluo-8 calcium fluorescence; scaled to maximal ATP response, vehicle zero. activation, % at 3 µM. 360,000 tested, 0.48% active. AID 602248; in the data active means activation above about 15%;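 further: untransfected CHO-K1 host cells lacking M1 receptor as counterscreen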
The depositor's hits bear a star; . = no result given. Only some compounds are listed: those with a hit (about 2.3% of all), similar ones and a draw of the others.

SMILES	CHO-K1 Ca PAM	CHO-K1 Ca antag	M1 PAM	CHRM1 agonist	CHRM1 antagonist	M1 ag parental
CS(=O)(=O)NCCNc1ccc(Cl)cc1[N+](=O)[O-]	11.1	-1.3	-20.4	-5.4	23.4*	5.8
O=C(Cc1ccc(Cl)cc1)Nc1ccccc1Sc1ccccc1	14.2	-8.2	0.1	-8.7	-3.5	0.9
O=[N+]([O-])c1ccc(NC(=S)NCCc2ccc(F)cc2)cc1	-7.1	37.9*	-18.9	-1.4	33.2*	12.0
N#Cc1ccccc1Cn1cc(/C=C/[N+](=O)[O-])c2ccccc21	17.7	-0.8	8.0	3.7	50.4*	2.8
CC1C(=O)N2CCCc3cc(NC(=O)C(=O)NCCCc4ccccc4)cc1c32 (stereo unspecified)	-12.6	-1.5	1.3	-6.2	-3.0	0.8
OC[C@@H]1CN(Cc2ccc(F)cc2)C[C@H](n2cnc3c(N4CCCC4)ncnc32)O1	1.2	-4.5	10.2	2.5	-17.9	0.9
Cc1c(C(=O)N2CCCCCC2)c(S(=O)(=O)Nc2cccc(F)c2)c(C)n1C	15.2	-10.2	7.1	-0.8	-10.9	7.7
CCc1cc(C(=O)Cc2ccccn2)c(O)cc1O	5.8	-5.4	20.1	0.3	-14.4	6.1
CC(=O)Nc1ccc(/C=N/N2CCCCC2)cc1	-5.1	1.5	-15.0	35.0*	13.1	0.1
O=C(CSc1ccccc1)Nc1ccc(N2CCOCC2)c(F)c1	2.9	-0.5	4.8	-2.4	-12.1	1.6
COc1cc(OC)cc(-c2c(Sc3ccccc3)c3cc(-c4ccc(SC)cc4)ccc3n2C)c1	11.4	-4.7	.	.	.	1.0
Cc1cc(=O)n2[nH]c(Nc3cccc(Cl)c3)nc2n1	14.8	-13.3	8.6	4.6	-10.9	0.6
OC1CCC(Nc2ccn3nc(-c4cccc(OCc5ccccc5)c4)cc3n2)CC1 (stereo unspecified)	-7.2	28.7*	-7.7	6.9	20.2	5.3
CC[C@@]1(C(=O)OC)N[C@H](CN(C)C(=O)c2ccc(C(C)(C)C)cc2)[C@@H]2C(=O)N(Cc3ccccc3)C(=O)[C@@H]21	-5.5	6.5	-13.1	2.9	4.2	3.4
CN1CCN(C2Cc3cc(Cl)ccc3Sc3cc(F)ccc32)CC1 (stereo unspecified)	18.1	-6.3	-25.9	-4.8	98.8*	8.5
COc1ccc(NC(=O)Nc2cc(C)cc(C)c2)cn1	0.3	-2.6	4.2	1.1	-7.7	5.1
O=NN1CCN(c2ccncc2S(=O)(=O)N2CCCCC2)CC1	18.9	-5.6	8.7	-0.7	-8.8	1.0
CC(C)CNC(=O)CSc1nc(-c2cccs2)cc(C(F)(F)F)n1	-5.9	23.9*	-4.1	-3.4	-15.0	-0.6
Cc1ccc(S(=O)(=O)N2CCOCC2)cc1NC(=O)COC(=O)CNC(=O)c1ccc(C(C)(C)C)cc1	22.6	-1.6	8.8	-6.3	-11.6	3.9
Oc1ccccc1C1=NC(c2ccccc2)NC(c2ccccc2)C1 (stereo unspecified)	-15.9	25.9*	-8.9	-2.9	14.6	0.2
O=C(CN1C(=O)c2ccccc2S1(=O)=O)Nc1cc(S(=O)(=O)N2CCCCC2)ccc1Cl	-10.8	-10.0	-2.1	-0.5	2.5	2.5
CN(C)CCOc1ccccc1C(C)(C)C	12.9	2.6	-20.0	-6.2	57.4*	0.5
COc1ccc(CN2CCC(n3nccc3NC(=O)CCc3ccccc3)CC2)c(C)c1C	26.9	-3.1	12.8	-1.3	1.2	1.4
COc1ccccc1C(CNC(=O)COc1cc(C)ccc1Cl)N1CCCC1 (stereo unspecified)	5.4	-1.3	-26.3	-7.0	61.8*	0.6
COc1ccccc1NS(=O)(=O)c1cccc(C(=O)NNC(=O)c2ccc(O)c(Cl)c2)c1	18.6	-5.3	3.6	-1.7	3.4	0.5
SMILES	CHO-K1 Ca PAM	CHO-K1 Ca antag	M1 PAM	CHRM1 agonist	CHRM1 antagonist	M1 ag parental
CC12CCC(C(=O)N(Cc3ccccc3)Cc3ccccc3)(OC1=O)C2(C)C (stereo unspecified)	-8.5	25.1*	-8.0	-5.8	-14.2	-0.5
CC1CCN(CCc2nc3cc(NC(=O)C(C)C)ccc3n2C)CC1	0.1	-13.0	-31.6	-11.0	88.2*	1.9
COCC(=O)NC1CC2CCCC(C1)N2Cc1ccccc1 (stereo unspecified)	6.4	-7.9	2.7	-5.1	-5.7	0.7
COc1cccc(Cn2c3ccc(NC(=O)CCc4ccc(F)cc4)cc3c(=O)n2C)c1	0.7	19.9	-4.9	2.4	2.3	4.8
CCN(CC)CCSc1nnc2c3ccccc3n(Cc3ccccc3)c2n1	12.9	-7.7	-22.0	-6.4	51.2*	0.9
CCN(CC)P(=O)(Nc1ccccc1Br)c1ccc(N(C)C)cc1NC(=O)c1ccco1 (stereo unspecified)	8.6	-7.0	-4.2	-1.1	14.6	-0.4
CC(C)N1CCN(c2ccncc2S(=O)(=O)N2CCCCC2)CC1	12.7	1.6	-28.9	-7.0	97.5*	1.6
CC(CCc1ccccc1)NC(=O)CN1CCN(Cc2ccc(Cl)cc2)C1=O (stereo unspecified)	-10.8	28.3*	-6.9	-6.7	6.1	0.5
COc1ccc(CC(=O)N(Cc2ccccc2)c2ccccc2)cc1S(=O)(=O)N1CCOCC1	17.9	-3.8	-9.3	1.6	26.3*	13.2
CC1(c2ccc(F)cc2)OC(=O)c2c1ccc1ccccc21 (stereo unspecified)	21.4	-14.7	-1.8	-5.1	-3.6	0.3
Cc1ccc(C)c(OCCC(=O)OCC(=O)NCc2ccccc2)c1	-7.9	-0.2	9.5	-1.8	-10.3	0.4
CC(=O)NC(c1ccccc1)c1nc(-c2ccc(Cl)cc2)cs1 (stereo unspecified)	-0.6	4.6	5.9	-0.9	-3.7	0.4
ClN=C1C=CC=CC1=NCl	-9.4	34.5*	14.5	-2.7	-1.1	-0.4
CN1CCN(c2ccccc2/C=C2/C(=O)Nc3ccccc32)CC1	10.2	-5.5	-30.4	-10.8	88.7*	0.1
O=C1c2cccc3c([N+](=O)[O-])ccc(c23)C(=O)N1c1nccs1	-7.6	21.1	-13.7	-7.0	24.0*	-0.3
CCN(CC)C1CCN(C(=O)c2ccc(OC3CCN(CCc4ccccc4)CC3)cc2)C1 (stereo unspecified)	8.0	-16.7	-22.4	-6.5	62.5*	1.2
C=CCC[C@@H](Cc1ccc(F)cc1)C(=O)OC[C@H](Cc1c[nH]c2ccccc12)NC(=O)[C@@H](CC=C)CC(=O)NCCO	1.7	7.5	5.5	1.2	0.8	18.0*
